Laboratory results: PubChem BioAssay (EPA / NIEHS)
Results filed as inconclusive are left out. Calls of active or inactive are those of the source. How the source made its calls: active means hit-call score of the fitted dose curve at least 0.9, where 1 is the maximum; inconclusive means response in the unintended direction; inactive means score below 0.9.

These compounds were tested against human Retinoid X Receptor beta (RXRb), RXRB (gene 6257) (UniProt P28702) (assay: ATG_RXRb_TRANS: Attagene TRANS-FACTORIAL HepG2 Assay for human Retinoid X Receptor beta (RXRb) (AID 2283013)).
human Retinoid X Receptor beta (RXRb), RXRB (gene 6257), sequence (P28702 whole entry, looked up): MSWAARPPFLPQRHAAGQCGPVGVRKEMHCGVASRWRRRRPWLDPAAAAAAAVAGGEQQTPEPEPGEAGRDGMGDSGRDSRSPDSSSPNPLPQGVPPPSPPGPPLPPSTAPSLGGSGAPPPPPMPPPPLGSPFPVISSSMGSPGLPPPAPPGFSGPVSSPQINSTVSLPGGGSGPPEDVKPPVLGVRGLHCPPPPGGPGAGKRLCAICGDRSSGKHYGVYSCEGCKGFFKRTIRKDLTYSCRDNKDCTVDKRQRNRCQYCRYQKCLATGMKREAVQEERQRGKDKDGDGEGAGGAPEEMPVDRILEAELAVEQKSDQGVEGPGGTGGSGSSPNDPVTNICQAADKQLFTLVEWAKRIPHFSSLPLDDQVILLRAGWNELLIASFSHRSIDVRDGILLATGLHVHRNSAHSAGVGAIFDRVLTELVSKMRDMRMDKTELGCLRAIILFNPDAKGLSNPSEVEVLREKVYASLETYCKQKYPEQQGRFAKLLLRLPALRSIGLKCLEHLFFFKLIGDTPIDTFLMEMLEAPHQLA
Method: ATG_TRANS is a cell-based, multiplexed-readout assay that uses HepG2, a human liver cell line, with measurements taken at 24 hours after chemical dosing in a 24-well plate.ATG_RXRb_TRANS is one of 30 assay component(s) measured or calculated from the ATG_TRANS assay. It is designed to make measurements of mRNA induction, a form of inducible reporter, as detected with fluorescence intensity signals by Reverse transcription polymerase chain reaction (RT-PCR) and Capillary electrophoresis technology.Data from the assay component ATG_RXRb_TRANS was analyzed into 1 assay endpoint. This assay endpoint, ATG_RXRb_TRANS, was analyzed in the positive analysis fitting direction relative to DMSO as the negative control and baseline of activity. Using a type of inducible reporter, measures of mRNA for gain-of-signal activity can be used to understand the reporter gene at the transcription factor-level as they relate to the gene RXRB. Furthermore, this assay endpoint can be referred to as a primary readout, because this assay has produced multiple assay endpoints where this one serves a reporter gene function. To generalize the intended target to other relatable targets, this assay endpoint is annotated to the nuclear receptor intended target family, where the subfamily is non-steroidal.
Human liver HepG2 cells are transiently transfected with multiple reporter transcription units (MRTUs) in 6-well plates using FuGene 6 reagent (Roche; 3 ml FuGene/1 mg DNA). The MRTU constructs are regulated by a cis-regulating element (promoter). […] A major difference between the CIS and TRANS system is that in CIS activities of endogenous TFs are measured, whereas the TRANS assay evaluates changes in activities of exogenous, chimeric NR-Gal4 proteins. […] At the end of 24 hour incubation, total RNA was isolated using TriZol reagent (Invitrogen). The isolated RNA is then reverse-transcribed using oligo(dT) primer and Mo-MLV reverse transcriptase (Invitrogen) with DNAse I (Ambion) treatment for 30 min. The one-tenth of the produced cDNA was amplified by PCR using Taq DNA polymerase (Invitrogen) and two reporter sequence-specific primers. The PCR products were fluorescently labeled by primer extension with 6-arboxyfluorescein (6-FAM) 5'-labeled reporter sequence-specific primer (2 min at 95 C, 20 s at 68 C and 10 min at 72 C) and these products were digested with 5U of HpaI (New England Biolabs) for 2h at 37 C. The fragments were purified using Qiaquick PCR columns (Qiagen), analyzed on an ABI 3130xL genetic analyzer (Applied Biosystems) with peak positions identified by using a set of X-rhodamine (ROX)-labeled MapMarker1000 molecular weight standards (BioVentures). The raw capillary electrophoresis data was processed using Attagraph software (Attagene).
`O=C(CCCCCCCCc1cccnc1)N1CCC(C=C(c2ccccc2)c2ccccc2)CC1` was tested, and the outcome was “inactive”. With `Cc1ccc(N)cc1O` the outcome was “inactive”. With `COc1ccc(-n2nc(C(F)F)cc2-c2ccc(S(C)=O)cc2)cc1` (stereo not given) the outcome was “inactive”. With `C1N2CN3CN1CN(C2)C3` the outcome was “inactive”. For `O=C(O)c1cccc(Oc2ccccc2)c1`, the outcome was “inactive”. In the case of `Oc1ccc2c(c1)-c1ccccc1C2`, the AC50 is reported as 26.2 µM (active). `CC(C)CCCCCCOC(=O)c1ccc(C(=O)OCCCCCCC(C)C)c(C(=O)OCCCCCCC(C)C)c1` was tested, and the AC50 was 63.2 µM (active). In the case of `C[C@](N)(Cc1ccc(O)c(O)c1)C(=O)O`, the outcome is reported as “inactive”. In the case of `CCCCCCCCCCCCCCCO`, the AC50 is reported as 27.5 µM (active). In the case of `C=CCCCCCCCCC(=O)O`, the AC50 is reported as 74.8 µM (active). For `CN(C)c1ccc(N=NS(=O)(=O)O)cc1`, the outcome was “inactive”. For `CC[C@H]1CC[C@H](NCc2cc3c(cc2OC)[C@H]2C[C@H]2C(=O)N3C)[C@H](c2ccccc2)N1`, the outcome was “inactive”. For `O=C(O)CCN(C1(C(=O)NO)CCCC1)S(=O)(=O)c1ccc(Oc2ccc(F)cc2)cc1`, the outcome was “inactive”. For `O=C(O)c1cc(N=Nc2ccc(S(=O)(=O)Nc3ccccn3)cc2)ccc1O`, the outcome was “inactive”. `CCCCC(CC)COC(=O)c1ccc(C(=O)OCC(CC)CCCC)cc1` (stereo not given) was tested, and the AC50 was 49.7 µM (active). `CCCN(C1CCN(C(=O)C2CCNCC2)CC1)[C@@H]1CCc2ccc(OC)cc2C1` was tested, and the outcome was “inactive”. In the case of `Cc1c(-c2cccnc2)c2ccccc2n1CCCCC(=O)O`, the outcome is reported as “inactive”. With `Cc1[nH]cnc1C[C@H]1CCc2c(C)c3ccccc3n2C1=O` the outcome was “inactive”. `CCCCC(CC)COC(=O)CCCCCCCCC(=O)OCC(CC)CCCC` (stereo not given) was tested, and the outcome was “inactive”. With `Cc1ccc(S(=O)(=O)O)cc1C` the outcome was “inactive”. With `COCCOc1cc2cc(C(=O)NC3CCN(C(C)C)CC3)n(CC(=O)Nc3ccc(Cl)cn3)c2cn1` the outcome was “inactive”. `O=C1OC(=O)C2C3C=CC(C3)C12` (stereo not given) was tested, and the outcome was “inactive”. In the case of `CC(C)CCO`, the outcome is reported as “inactive”. With `CCCC(=O)OCC` the outcome was “inactive”. For `CC[C@H]1OC(=O)[C@H](C)[C@@H](O[C@H]2C[C@@](C)(OC)[C@@H](O)[C@H](C)O2)[C@H](C)[C@@H](O[C@@H]2O[C@H](C)C[C@H](N(C)C)[C@H]2O)[C@](C)(O)C[C@@H](C)C(=O)[C@H](C)[C@@H](O)[C@]1(C)O`, the outcome was “inactive”. For `Clc1nc(Cl)c(Cl)c(Cl)c1Cl`, the outcome was “inactive”. In the case of `O=C(OC[C@H]1O[C@@H](OC(=O)c2cc(O)c(O)c(OC(=O)c3cc(O)c(O)c(O)c3)c2)[C@H](OC(=O)c2cc(O)c(O)c(OC(=O)c3cc(O)c(O)c(O)c3)c2)[C@@H](OC(=O)c2cc(O)c(O)c(OC(=O)c3cc(O)c(O)c(O)c3)c2)[C@@H]1OC(=O)c1cc(O)c(O)c(OC(=O)c2cc(O)c(O)c(O)c2)c1)c1cc(O)c(O)c(OC(=O)c2cc(O)c(O)c(O)c2)c1`, the outcome is reported as “inactive”. With `COc1ccc2sc(C(=O)Nc3nnn[nH]3)c(OC(C)C)c2c1` the outcome was “inactive”. With `COCCOCCOCCOC` the outcome was “inactive”. With `CC(C)CCCCCCCOC(=O)CCCCC(=O)OCCCCCCCC(C)C` the AC50 was 100 µM (active). `CCOC(=O)COc1ccc2c(c1)CC(NCC(O)c1cccc(Cl)c1)CC2` (stereo not given) was tested, and the outcome was “inactive”. With `CCCCCCCCCCCCc1ccccc1` the AC50 was 61.2 µM (active). With `C=CC(=C)CCC=C(C)C` the outcome was “inactive”. In the case of `C1=CCCC=CCCC=CCC1`, the AC50 is reported as 63.5 µM (active). For `CC(C)=CCCC(C)=CC=O`, the outcome was “inactive”. In the case of `CC(=O)OC[C@H]1O[C@@](COC(C)=O)(O[C@H]2O[C@H](COC(C)=O)[C@@H](OC(C)=O)[C@H](OC(C)=O)[C@H]2OC(C)=O)[C@@H](OC(C)=O)[C@@H]1OC(C)=O`, the outcome is reported as “inactive”. `CCOC(=O)CC(CC(=O)OCC)(OC(C)=O)C(=O)OCC` was tested, and the outcome was “inactive”. `COC(=O)c1ccccc1O` was tested, and the AC50 was 2.1 µM (active). For `CC(C)(O)c1coc(S(=O)(=O)NC(=O)Nc2c3c(cc4c2CCC4)CCC3)c1`, the outcome was “inactive”. With `Cn1c(=O)cc(Oc2ccc(F)cc2F)c2cnc(NCC(C)(C)O)nc21` the outcome was “inactive”.
